Structures are written as SMILES.

For the assay, the target named is AMP-activated protein kinase, AMPK (Homo sapiens) (UniProt P54646+O43741+P54619+Q9UGJ0+Q9Y478+Q13131+Q9UGI9). Nature of the assay: AMP-dependent Kinase enzyme assay. An in vitro enzyme assay that detects ADP turnover that is directly proportional to AMPK activity. This uses naive AMPK that is activated during the assay with MK-8722. It counts as functional. Also on record: scale not given: direction of the effect not stated beside the values. To be noted: 30 µM.
With `Cc1nnc(CCNC(=O)Nc2ccc(S(C)(=O)=O)cc2)[nH]1`, the Percent Effect turned out to be 6.21%.

As to `N#Cc1ccc(Cl)cc1NCC1CC1`, the Percent Effect is 5.1%.

As for `Cc1cc(NC(=O)CN2CCN(C3CCCC3)C(=O)C2)nn1C`, the Percent Effect was 8.93%.

Regarding `O=C1CN(Cc2cn(CC3CCCN(C4CCSCC4)C3)nn2)CCN1` (stereo not given), the Percent Effect was -8.48%.

`Cn1ccnc1CNCCNc1ncc(Cl)cc1Cl`: the Percent Effect is -1.1%.

Regarding `CC(C)N(C)S(=O)(=O)c1ccc2c(c1)CCN(C(=O)c1ccccn1)C2`, the Percent Effect is -446%.

For `NC(=O)CC1CCCN(c2cncc(OCc3ccccc3)n2)C1` (stereo not given), the Percent Effect came out at 20.7%.

On to `Cn1cnnc1C1CCCN(c2nc3ccccc3o2)C1` (stereo not given), for which the Percent Effect was -1.42%.

Consider `Cc1ncsc1COC(=O)c1cccc2c1OCCO2`, for which the Percent Effect was determined as 7.13%.

As for `COc1ccc2c(c1)CCCC2CC(=O)NCC(=O)O` (stereo not given), the Percent Effect came out at 3.73%.

For the molecule `CCCC1COCCN1Cc1ccc(NC(C)=O)cc1` (stereo not given), the Percent Effect was -4.72%.

Consider `COCc1c(Br)cccc1NC(=O)CC(F)(F)F`, for which the Percent Effect was -6.57%.

As to `Cc1nn(C)c(C)c1C1CCCN1C(=O)c1cc(C(N)=O)cs1` (stereo not given), the Percent Effect is -0.756%.

Consider `N#Cc1c(N)nc2c(c1C1CCOC1)CCc1cc(O)ccc1-2` (stereo not given), for which the Percent Effect came out at 32%.

On to `Nc1nc(O)cc(N2CCC(c3cc(Cc4ccccc4)n[nH]3)CC2)n1`, for which the Percent Effect was -82.1%.

Take `O=S(=O)(c1cn[nH]c1)N1CCC(O)(CN2CCOCC2)C1` (stereo not given): the Percent Effect turned out to be 3.92%.

Consider `O=C(CC1CCCC1)NCCS(=O)(=O)N1CCN(c2ncccn2)CC1`, for which the Percent Effect was -1.03%.

Take `CC(=O)N[C@H]1CCO[C@@H](c2cccc(NC(=O)c3ccc(=O)[nH]n3)c2)C1`: the Percent Effect turned out to be 14.1%.

On to `Cc1ccccc1C(=O)NCC(=O)NCc1ccccn1`, for which the Percent Effect worked out at 17.3%.

In the case of `CCc1ccc2nc(C)cc(C(=O)NC3CCNC3=O)c2c1` (stereo not given), the Percent Effect is -4.37%.

On to `O=C(Cn1ccc(=O)[nH]c1=O)NCc1cccnc1OCC(F)(F)F`, for which the Percent Effect is -4.52%.

Consider `COC[C@@H]1CCCN1C(=O)CCc1c(C)nn(C)c1C`, for which the Percent Effect was -3.67%.

Regarding `CCN(CCNC(=O)Nc1nnc(C)s1)C(=O)OC(C)(C)C`, the Percent Effect was -0.666%.

Consider `O=C1NCCN(CC2CCCCC2)C1CC(=O)N1CCc2n[nH]cc2C1` (stereo not given), for which the Percent Effect is -8.97%.

As for `Cc1[nH]c2c(F)cccc2c1CC(=O)NC1CCCCNC1=O` (stereo not given), the Percent Effect was 10.4%.

In the case of `COc1cc(N2CCN(Cc3ccc(C)o3)C(CCO)C2)nc(N)n1` (stereo not given), the Percent Effect came to 0.197%.

Consider `Cn1cc(S(=O)(=O)NCc2ccsc2)cn1`, for which the Percent Effect is -0.312%.

`O=C(O)[C@H]1C[C@H](C(=O)NCc2ccncc2)CN(CCC(F)(F)F)C1`: the Percent Effect is -2.07%.

For the molecule `COc1ccc(-c2cc(C3CCCCCN3S(C)(=O)=O)on2)cc1` (stereo not given), the Percent Effect came out at 7.05%.

Turning to `COc1ccc(N2CCN(C(=O)CCCc3cn[nH]c3)CC2=O)cc1`, the Percent Effect was -3.84%.

For the molecule `CN(Cc1nc2ccccc2[nH]1)C(=O)CN(C)c1ccc(Cl)cn1`, the Percent Effect was -0.551%.

On to `Cc1cc(C)cc(-n2ncc3c2CCCC3N)c1` (stereo not given), for which the Percent Effect was determined as 15.1%.

Take `Cc1nn(C)c(C)c1-c1ccc(=O)n(C(C)C(=O)NC2CCCC2)n1` (stereo not given): the Percent Effect was 9.03%.

`CC(C)c1ocnc1C(=O)Nc1cccc(Cn2ccccc2=O)c1`: the Percent Effect came out at 8.27%.

For `Cn1cnc(S(=O)(=O)N2CCCCc3ccccc32)c1`, the Percent Effect was -0.149%.

As for `COc1ccccc1CN(C)C(=O)C[S+]([O-])Cc1cc(C)on1` (stereo not given), the Percent Effect is -2.86%.

With `N#Cc1cccc(N2CCC(CO)(CCCc3ccccc3)CC2)n1`, the Percent Effect is 6.03%.

Take `COCCN1CCN(C(=O)C(c2cccc(F)c2)N(C)C)CC1` (stereo not given): the Percent Effect is -5.71%.

`CN(C)CC(=O)NC1CC(C)(C)Cc2nc(C(C)(C)C)ncc21` (stereo not given): the Percent Effect was -0.385%.

For `c1ccc(CCN2CCCC2c2cccc(Nc3nccs3)n2)cc1` (stereo not given), the Percent Effect is 3.49%.

The record behind these values is ChEMBL document CHEMBL3988442, “University of Dundee, Small-Polar-MMV Screening Library” (2021).
